Source: PubChem BioAssay (National Center for Advancing Translational Sciences (NCATS))
This is a sample that favours compounds with a hit; in the whole collection about 17% have one here.
DT40 TDP1 CPT: qHTS for Inhibitors of human tyrosyl-DNA phosphodiesterase 1 (TDP1): qHTS in cells in presence of CPT; chicken DT40 Tdp1-/-;hTDP1 cells + 20 nM CPT, ATP luminescence, 48 h; Potency, µM (series often up to 46.2 µM), without a hit: top-dose activity change, negative = growth inhibition, hits mostly inhibitors; 420,000 tested, 12% active; AID 686979, 2013; note: % is set by controls: 0 for no effect and ±100 for the full control effect; nearly all actives have a fitted effect of over 55% in size
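Chicken DT40 Tdp1-/- cells stably complemented with human TDP1 were seeded at 400 cells/well in medium containing 20 nM camptothecin, exposed to pin-transferred compounds, and grown at 37 °C for at least 48 hr. Viability was read as ATP luminescence.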
TDP1 cell noCPT: qHTS for Inhibitors of human tyrosyl-DNA phosphodiesterase 1 (TDP1): qHTS in cells in absence of CPT; DT40 Tdp1-/- hTDP1 cells, no CPT, ATP luminescence, 48 h; Potency, µM (series often up to 46.2 µM), for inactives: top-dose activity change, negative = growth inhibition, hits mostly inhibitors; 420,000 tested, 15% active; AID 686978, 2013; note: % is set by controls: 0 for no effect and ±100 for the full control effect; nearly all actives have a fitted effect of over 55% in size
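Growth of hTDP1-complemented DT40 Tdp1-knockout cells is measured by ATP luminescence after at least 48 hr compound exposure at 37 °C, with DMSO substituting for the 20 nM CPT used in the parallel screen.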
TDP1 inh: qHTS Assay for Inhibitors of Tyrosyl-DNA Phosphodiesterase (TDP1) | Tyrosyl-DNA phosphodiesterase 1 (Homo sapiens), Q9NUW8 | recombinant TDP1, AlphaScreen DNA substrate cleavage | Potency, µM (titrated, usually from 130 µM), for the others: top-dose activity change, negative = inhibition, hits mostly inhibitors | 350,000 tested, 0.28% active | AID 485290, 2010; note: % is set by controls: 0 for no effect and ±100 for the full control effect; nearly all actives have a fitted effect of over 40% in size
Target sequence (Q9NUW8 whole entry, looked up): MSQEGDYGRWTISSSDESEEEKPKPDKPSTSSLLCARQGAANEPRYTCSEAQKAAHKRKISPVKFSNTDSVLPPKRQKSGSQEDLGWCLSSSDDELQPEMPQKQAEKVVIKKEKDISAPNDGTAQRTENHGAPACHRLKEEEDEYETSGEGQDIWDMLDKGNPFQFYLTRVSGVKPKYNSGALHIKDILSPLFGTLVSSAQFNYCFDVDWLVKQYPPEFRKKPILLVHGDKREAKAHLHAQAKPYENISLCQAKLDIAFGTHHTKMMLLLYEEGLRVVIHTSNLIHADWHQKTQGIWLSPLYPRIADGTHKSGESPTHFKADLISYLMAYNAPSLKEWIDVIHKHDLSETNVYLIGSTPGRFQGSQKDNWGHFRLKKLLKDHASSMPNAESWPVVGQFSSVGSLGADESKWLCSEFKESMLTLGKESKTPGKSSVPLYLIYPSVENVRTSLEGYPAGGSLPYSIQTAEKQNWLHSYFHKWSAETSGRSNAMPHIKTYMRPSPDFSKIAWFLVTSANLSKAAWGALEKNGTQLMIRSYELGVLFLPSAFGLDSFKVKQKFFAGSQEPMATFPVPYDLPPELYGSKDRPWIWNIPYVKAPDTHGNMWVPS
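Recombinant E. coli-expressed Tdp1 (1 nM) preincubated with compound 15 min at RT, then 5'-biotin/3'-phosphotyrosine-FITC DNA substrate (15 nM) added for 5 min. AlphaScreen beads (10 ug/ml) added, 10 min RT; tyrosine-FITC cleavage read as signal loss.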
ClpP mod: qHTS Assay for Activators of ClpP. Potency, µM (highest dose often 57.5 µM), inactives show at the highest dose activity change, negative = active. AID 651965, 2013. 340,000 tested, 1.9% active. ATP-dependent Clp protease proteolytic subunit (Bacillus subtilis (strain 168)), P80244. purified B. subtilis ClpP, FRET peptide cleavage, 20 min; active = well fitted falling curve with a large enough effect; inconclusive = small, poorly fitted or top-dose-only effect; inactive = no such curve, though single readings can be large or run the other way; note: the source files actives as falling curves though it sought activators and does not explain the sign; nearly all actives have a fitted effect of over 65% in size
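FRET quenching reversal measured ClpP activation: 10 microg/mL B. subtilis ClpP at pH 8 with the FRET-FV decapeptide, read at 430 nm after 320 nm excitation. The 20-min minus 0-min signal was scaled between DMSO/no-enzyme wells and ADEP (5.8 microM final).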
* marks the source's active call; other numbers are inactive results; ? = inconclusive; . = no result given; [ ] = another dose, or the depositor's remark. Unless noted, calls come from the whole dose curve; as a rule, active = well fitted curve in the direction sought with a large enough effect; inconclusive = small, poorly fitted or top-dose-only effect, or another doubt; inactive = no such curve, though single readings can be large; an effect the other way counts as inactive or inconclusive. Potency is the fitted concentration of half-maximal effect.

SMILES	DT40 TDP1 CPT	TDP1 cell noCPT	TDP1 inh	ClpP mod
CC[C@H](C)Cc1cn([C@@H](CCCCNC(=O)OC(C)(C)C)C(=O)NCCCCCCCCCCC(=O)N2CCN(C(=O)OC(C)(C)C)CC2)nn1	?	16.4µM*	0.3%	1.3%
COc1ccc(NS(=O)(=O)c2ccc(Cl)c(C(=O)O)c2)cc1S(=O)(=O)N1CCCCC1	-16.2%	43.7%	6.1%	-1.8%
COc1ccc(NC(=O)CCCNC(=O)c2ccc(Cl)cc2)cc1OC	0.1%	3.1%	.	-1.0%
O=C(NCc1ccccc1F)c1sc2ncccc2c1-n1cccc1	23.1µM*	?	11.2%	-4.0%
O=C1C=C(C2OC(CO)C(O)C2O)C(=O)N1 (stereo not given)	4.61µM*	6.51µM*	.	-0.6%
O=C(CSc1nnc(-c2ccco2)n1Cc1ccccc1)c1ccccc1	?	?	7.0%	-2.7%
CN(C)c1ccc(CNC(=O)c2ccccc2NC(=O)c2nsc3ccccc23)cc1	16.4µM*	13µM*	2.7%	0.5%
COc1cccc2sc3cc(C#CC4(O)CCCCC4)ccc3c(=O)c12	7.31µM*	?	2.6%	-0.9%
Oc1ccc(NCc2ccccc2F)c2cccnc12	.	.	3.6%	.
Cc1ccc(C2=Nc3ccccc3N=C(c3ccc(F)cc3)C2)c(O)c1	-20.9%	?	5.7%[12.3 µM]	3.3%
CCc1c(C(=O)c2ccc(Cl)cc2)oc2c(C)c3oc(=O)cc(C)c3cc12	-16.3%	-7.6%	4.3%	-0.9%
CCCCOc1ccc(CSC(=N)N)cc1Cl	14.6µM*	18.4µM*	.	.
CCC(C)(C)n1nnnc1CN(Cc1cccs1)Cc1cc2cc(OC)ccc2[nH]c1=O	?	?	5.3%	-16.2%
COc1ccc(NC(=O)CN(C)C(=O)c2cnc(Cl)c(Cl)c2)cc1	-17.0%	-7.4%	.	.
CCOC(=O)N1CCc2c(sc3c2c(=O)n(-c2ccc(Cl)cc2)c(=O)n3CC(=O)c2ccc(F)cc2)C1	?	20.6µM*	6.4%	-17.2%
C=CCn1c(SCC(=O)c2ccccc2)nnc1-c1cc2ccccc2o1	23.1µM*	?	5.2%	-7.6%
C/C(=N\NC(=O)Cc1ccc(Cl)cc1)c1ccccc1O	?	0.164µM*	.	.
Cc1nn(C)cc1/C=N/NC(=O)Cn1cncn1	2.8%	3.7%	.	.
O=C(C1=C[C@H](C2CCCCC2)C[C@H](OCc2ccc(CO)cc2)O1)N1CCOCC1	?	?	0.0%	-0.2%
Cc1ccc(CN2CCOc3ccc(CN4CCC(O)(c5cccnc5)CC4)cc3C2)cc1C	-3.6%[9.04 µM]	18.4µM*	.	.
COc1ccc(Cl)cc1NC(=O)CC1CCCC1	-0.4%	0.3%	9.1%	.
NC(CCc1ccccc1)c1csc(Nc2ccc(C(F)(F)F)cn2)n1 (stereo not given)	20.6µM*	?	.	-5.6%
Cc1nn(CCC(=O)N2CCN(S(=O)(=O)c3ccccc3)CC2)c(C)c1C	0.8%	-4.0%	7.7%	.
CC(C)c1ccc(NC(=O)CSc2n[nH]c(=O)n2-c2cccnc2)cc1	-12.8%	5.7%	3.5%	0.2%
COc1ccc2oc3cc(NCCN(C)C)ccc3c(=O)c2c1	?	25.9µM*	.	4.5%
SMILES	DT40 TDP1 CPT	TDP1 cell noCPT	TDP1 inh	ClpP mod
Cc1ccc(-c2nnc(SCC(=O)NCC3CCCO3)nc2-c2ccc(C)cc2)cc1 (stereo not given)	?	23.1µM*	-7.4%[0.505 µM]	-4.5%
Cc1cccc(N2CCN(C(=O)Nc3cn(CC(C)C)c(=O)c4ccccc34)CC2)c1C	8.2µM*	7.31µM*	6.3%	3.8%
COc1ccccc1C(=O)N/C(=C/c1cccc([N+](=O)[O-])c1)C(=O)Nc1cccc(C(=O)O)c1	20.6µM*	?	2.6%	.
CCOC(=O)c1cccc(NC(=O)c2cc3c(=O)n(C)c4ccccc4c3n2C)c1	?	20.6µM*	5.8%	?
CC(C)CC(=O)Nc1ccc(C(=O)COC(=O)C2CCC2)cc1	-0.6%	2.1%	3.3%	-3.1%
O=C(Nc1ccc(C(F)(F)F)cc1)C1CCCN1S(=O)(=O)c1cccc2cccnc12 (stereo not given)	?	23.1µM*	0.0%	-0.8%
CCOc1ccccc1NC(=O)CN(c1ccc(C)cc1)S(=O)(=O)c1c(C)noc1C	?	?	0.0%	-0.3%
Cc1c(CN2CCC(C(=O)Nc3ccc(Oc4ccccc4)nc3)CC2)cnn1C	11.1%	14.2%	2.1%	-1.9%
CCC(=O)C1=C(c2cccc([N+](=O)[O-])c2)N(C(=O)CC)n2c(nnc2-c2ccccc2)S1	4.11µM*	3.26µM*	5.2%	2.3%
Cc1ccccc1CN1CCN(C(=O)c2ccc(S(=O)(=O)NCc3ccco3)cc2)CC1	?	?	4.2%	1.3%
CC(=O)NC(Nc1c(C)n(C)n(-c2ccccc2)c1=O)C(Cl)(Cl)Cl (stereo not given)	0.3%	10.3%	0.0%	1.2%
CC1(C(=O)Nc2cccc(OC(F)(F)F)c2)Cc2c(-c3ccc(C(N)=O)cc3)ccnc2O1 (stereo not given)	?	16.4µM*	.	-5.3%
CC(=O)Nc1cccc(/C(C)=N/Nc2ccc(S(=O)(=O)Nc3ccccc3C(=O)O)cc2[N+](=O)[O-])c1	-14.7%	-12.7%	.	1.7%
CCNC(=O)c1c(NC(=O)c2nc(SC)ncc2Cl)sc2c1CCCC2	-25.0%	?	.	-0.5%
COc1cccc2sc(=NC(=O)CS(=O)(=O)c3ccc(Cl)cc3)n(C)c12	7.31µM*	2.31µM*	0.4%	.
COc1cc(C#N)ccc1OCC(=O)Nc1ccc(C)c(S(=O)(=O)N2CCOCC2)c1	?	?	-2.7%	-2.9%
COc1ccc(NC(=O)CN(C)C(C)C(=O)NC(=O)NC2CCCCC2)cc1 (stereo not given)	?	-6.8%	0.4%	-2.0%
COc1ncc2nc(-c3cn(C)c4ccccc34)c(=O)n(-c3ccccc3)c2n1	-1.1%	-27.8%	.	.
N#Cc1cccc(C(=O)OCC(=O)NCc2ccco2)c1	-14.7%	20.7%	0.9%	-1.6%
O=C(N/N=C/c1c(F)c(F)c(F)c(F)c1F)c1cc(-c2ccccc2)nc2ccccc12	?	-28.7%	.	-1.1%
CN(C)S(=O)(=O)Oc1ccc(Cl)cc1C(=O)Nc1ccc(F)cc1F	5.7%	2.8%	0.0%	.
